Results taken from the supplement of paper PMC12350171.
Where a name gives a salt, the structure may show the parent alone.

Experiments:
Conditions in all cases: 20 µM
[1] = system: Salmonella enterica typhimurium; test: growth AUC normalised to DMSO control (fraction of control); higher = less growth inhibition, active = hit call of the paper
Summary of the method: (§1)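 Hemin and NAD were added to the medium for Haemophilus parainfluenzae. All pathogens, after two anaerobic passages, were inoculated at a starting OD578 of 0.01 into pre-reduced mGAM plates with 20 μM compound and 1% DMSO under breathable seals, and OD578 was read hourly for 24 h in three biological replicates. AUC of each growth curve was obtained with the trapezoidal rule up to the exponential-to-stationary transition and normalised to DMSO controls from the same plate.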

[2] = system: Shigella flexneri; test: as above
Summary of the method: as §1

[3] = system: Vibrio cholerae; test: as above
Summary of the method: as §1

[4] = system: Yersinia pseudotuberculosis; test: as above
Summary of the method: as §1

[5] = system: P. vulgatus RND KO; test: growth AUC normalised to DMSO control (median) (fraction of control); higher = less growth inhibition, active = hit call of the paper
Summary of the method: (§2)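 Strains were passaged twice overnight without oxygen, then grown in mGAM in 96-well plates with each approved-drug library compound at 20 μM and 1% DMSO, starting at OD578 0.01. OD578 was read hourly for 24 h inside an anaerobic incubator. Curves were truncated at entry into stationary phase, and the trapezoidal-rule area under the curve was normalised to same-plate vehicle wells. The value is the median across three biological replicates.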

[6] = system: P. vulgatus WT; test: as above
Summary of the method: as §2

[7] = system: S. enterica typhimurium WT; test: as above
Summary of the method: as §2

[8] = system: S. enterica typhimurium tolC KO; test: as above
Summary of the method: as §2

Measured: growth AUC normalised to DMSO control
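Throughout, for growth AUC normalised to DMSO control (median): active when median AUC fell below 0.1.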

CCN[C@H]1C[C@H](C)S(=O)(=O)c2sc(S(N)(=O)=O)cc21 [Dorzolamide hydrochloride]
inactive: [1] 1.02 | [2] 1.04 | [3] 1.04 | [4] 1.03 | [5] 1.05 | [6] 1.05 | [7] 1 | [8] 1.01

CCCCC(=O)O[C@H]1CC[C@H]2[C@@H]3CCc4cc(O)ccc4[C@H]3CC[C@]12C [Estradiol Valerate]
inactive: [1] 1.05 | [2] 1.05 | [3] 1.08 | [4] 1.01 | [5] 1 | [6] 1.07 | [7] 0.998 | [8] 1

COc1c(N2C[C@@H]3CCCN[C@@H]3C2)c(F)cc2c(=O)c(C(=O)O)cn(C3CC3)c12 [Moxifloxacin]
active: [1] 0.00585 | [2] 0.0275 | [3] 0.0211 | [4] 0.0337 | [5] 0.017 | [6] 0.0128 | [7] 0.0075 | [8] 0.00519

Clc1ccc(CO/N=C(\Cn2ccnc2)c2ccc(Cl)cc2Cl)c(Cl)c1 [Oxiconazole nitrate]
inactive: [1] 1.02 | [2] 1.04 | [3] 1.05 | [4] 0.983 | [5] 1.01 | [6] 1.04 | [7] 1 | [8] 0.909

Cc1nc2ccccn2c(=O)c1CCN1CCC(C(=O)c2ccc(F)cc2)CC1 [Pirenperone]
inactive: [1] 1.02 | [2] 1.03 | [3] 1.01 | [4] 1 | [5] 1.03 | [6] 1.04 | [7] 1.01 | [8] 0.986

NC(=O)N/N=C/c1ccc([N+](=O)[O-])o1 [Nitrofural]
inactive: [6] 0.254 | [7] 0.902 | [8] 0.818
active: [1] 0.713 | [2] 0.154 | [3] 0.01 | [4] 0.875 | [5] 0.0943

NC(CO)C(=O)NNCc1ccc(O)c(O)c1O (stereo not given) [Benserazide hydrochloride]
inactive: [1] 1 | [2] 1 | [3] 1.01 | [4] 0.942 | [5] 0.969 | [6] 0.973 | [7] 0.982 | [8] 1

CCCCCN(CCCCC)C(=O)C(CCC(=O)O)NC(=O)c1ccc(Cl)c(Cl)c1 (stereo not given) [Lorglumide sodium salt]
inactive: [1] 1 | [2] 0.965 | [3] 0.986 | [4] 1.01 | [5] 0.947 | [6] 0.959 | [7] 1 | [8] 0.991

CN1CC2c3ccccc3Oc3ccc(Cl)cc3C2C1 (stereo not given) [Asenapine maleate]
active: [3] 0.837
inactive: [1] 0.954 | [2] 0.974 | [4] 0.976 | [5] 0.939 | [6] 0.948 | [7] 0.973 | [8] 0.935

N=C(N)NCC1COC2(CCCCC2)O1 (stereo not given) [Guanadrel sulfate]
inactive: [1] 0.979 | [2] 0.964 | [3] 0.983 | [4] 0.985 | [5] 0.965 | [6] 0.969 | [7] 0.994 | [8] 0.99

CCN(CC)C(=O)Nc1ccc(OCC(O)CNC(C)(C)C)c(C(C)=O)c1 (stereo not given) [Celiprolol hydrochloride]
inactive: [1] 0.995 | [2] 0.992 | [3] 0.99 | [4] 1.01 | [5] 0.997 | [6] 1.01 | [7] 0.994 | [8] 0.994

CC(=O)OCC(CCn1cnc2cnc(N)nc21)COC(C)=O [Famciclovir]
inactive: [1] 1.02 | [2] 1.01 | [3] 1.04 | [4] 1.01 | [5] 1.03 | [6] 1.03 | [7] 1 | [8] 0.976

CCC[C@H](N[C@@H](C)C(=O)N1[C@H](C(=O)O)C[C@@H]2CCCC[C@@H]21)C(=O)OCC [Perindopril]
inactive: [1] 1.02 | [2] 1.02 | [3] 0.963 | [4] 1.04 | [5] 1.03 | [6] 1.04 | [7] 1.01 | [8] 1

CC(C)(C)NCC(O)COc1cccc2c1CCC(=O)N2 (stereo not given) [Carteolol hydrochloride]
inactive: [1] 1 | [2] 0.985 | [3] 0.993 | [4] 1 | [5] 0.945 | [6] 0.968 | [7] 0.998 | [8] 0.991

CC[C@H](C)[C@H](N)C1=N[C@H](C(=O)N[C@@H](CC(C)C)C(=O)N[C@H](CCC(=O)O)C(=O)N[C@H](C(=O)N[C@H]2CCCCNC(=O)[C@H](CC(N)=O)NC(=O)[C@@H](CC(=O)O)NC(=O)[C@H](Cc3cnc[nH]3)NC(=O)[C@@H](Cc3ccccc3)NC(=O)[C@H]([C@@H](C)CC)NC(=O)[C@@H](CCCN)NC2=O)[C@@H](C)CC)CS1 [Bacitracin]
inactive: [1] 0.996 | [2] 0.98 | [3] 1.15 | [4] 0.976 | [5] 0.137 | [6] 0.104 | [7] 1.01 | [8] 1.01

O=C(O)COC(=O)Cc1ccccc1Nc1c(Cl)cccc1Cl [Aceclofenac]
inactive: [1] 0.995 | [2] 0.979 | [3] 0.979 | [4] 0.999 | [5] 0.995 | [6] 0.983 | [7] 1.01 | [8] 0.998

COC1=C(OC)C(=O)C(CCCCCCCCCCO)=C(C)C1=O [Idebenone]
inactive: [1] 1.02 | [2] 1.01 | [3] 0.989 | [4] 1.02 | [5] 0.913 | [6] 0.95 | [7] 1.01 | [8] 0.972

OCCN1CCN(CC/C=C2/c3ccccc3Sc3ccc(Cl)cc32)CC1 [Zuclopenthixol dihydrochloride]
inactive: [1] 0.996 | [2] 0.972 | [3] 0.946 | [4] 0.998 | [5] 0.928 | [6] 0.962 | [7] 0.992 | [8] 0.887

CN(C)CCOC(c1ccccc1)c1ccccc1 [Diphenhydramine hydrochloride]
inactive: [1] 0.993 | [2] 0.976 | [3] 0.976 | [4] 0.969 | [5] 1.01 | [6] 1 | [7] 0.981 | [8] 1

COCCOC(=O)C1=C(C)NC(C)=C(C(=O)OC/C=C/c2ccccc2)C1c1cccc([N+](=O)[O-])c1 (stereo not given) [Cilnidipine]
inactive: [1] 1.01 | [2] 1.01 | [3] 1.03 | [4] 0.976 | [5] 0.989 | [6] 0.98 | [7] 1.01 | [8] 1.01

Cn1cnc([N+](=O)[O-])c1Sc1ncnc2[nH]cnc12 [Azathioprine]
inactive: [1] 1 | [2] 0.992 | [3] 1.01 | [4] 1.01 | [5] 0.955 | [6] 0.92 | [7] 1.02 | [8] 0.998

Cc1c(N(C)CS(=O)(=O)O)c(=O)n(-c2ccccc2)n1C [Dipyrone sodium salt]
inactive: [1] 1.02 | [2] 1.03 | [3] 1.09 | [4] 1.02 | [5] 0.999 | [6] 0.996 | [7] 1.01 | [8] 0.999

OCCN1C[C@H](O)[C@@H](O)[C@H](O)[C@H]1CO [Miglitol]
inactive: [1] 0.991 | [2] 0.971 | [3] 0.986 | [4] 0.991 | [5] 1 | [6] 0.995 | [7] 1.01 | [8] 0.988

Cc1cc(C2CCCCC2)n(O)c(=O)c1 [Ciclopirox ethanolamine]
inactive: [1] 1.01 | [2] 0.997 | [3] 0.969 | [4] 0.995 | [5] 1.02 | [6] 0.999 | [7] 1.02 | [8] 0.952

CN(C)c1nc(N(C)C)nc(N(C)C)n1 [Altretamine]
inactive: [1] 1.01 | [2] 1.06 | [3] 1.05 | [4] 1.02 | [5] 1.01 | [6] 0.998 | [7] 1 | [8] 0.99

CC(C)NCC(O)c1ccc(NS(C)(=O)=O)cc1 (stereo not given) [Sotalol hydrochloride]
inactive: [1] 1 | [2] 1.06 | [3] 1.04 | [4] 1.02 | [5] 1.02 | [6] 1.06 | [7] 1.01 | [8] 0.998

O=C(O)CCC(=O)Nc1ccc(S(=O)(=O)Nc2nccs2)cc1 [Succinylsulfathiazole]
inactive: [1] 1 | [2] 0.997 | [3] 0.999 | [4] 1 | [5] 1 | [6] 1.05 | [7] 1 | [8] 0.994

CCn1cc(C(=O)O)c(=O)c2cc(F)c(N3CCN(C)CC3)cc21 [Pefloxacin]
inactive: [5] 1.01 | [6] 0.799
active: [1] 0.00601 | [2] 0.0383 | [3] 0.0435 | [4] 0.0255 | [7] 0.00724 | [8] 0.00757

Nc1nc(=O)n([C@@H]2CS[C@H](CO)O2)cc1F [(-) Emtricitabine]
inactive: [1] 0.995 | [2] 0.961 | [3] 0.993 | [4] 0.981 | [5] 0.983 | [6] 0.986 | [7] 0.998 | [8] 0.993

COc1cc(C(=O)NCc2ccc(OCCN(C)C)cc2)cc(OC)c1OC [Trimethobenzamide hydrochloride]
inactive: [1] 1.02 | [2] 1.01 | [3] 1.05 | [4] 1.02 | [5] 1.02 | [6] 1.05 | [7] 0.999 | [8] 1.01
